High-throughput results (PubChem BioAssay)
NPC1 prom act: activators of NPC1 promoter; Huh7 NPC1 promoter luciferase reporter, 24 h; Potency, µM (series often up to 9.22 µM), inactives show at the highest dose activation, hits mostly activators; 320,000 tested, 2.4% active; note: % of control where 0% means no effect; nearly all actives have a fitted effect of over 60% in size
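Cells: Huh7 expressing luciferase under the NPC1 promoter, 1500/well. Seeded 2 h, compound added, incubated 24 h at 37 °C. Luciferase reagent, 10 min ambient, then luminescence.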
SMN2 splice enh: increases expression of the SMN2 splice variant | HEK293 SMN2-luciferase splicing reporter, luminescence, 30-36 h | Potency, µM (titrated, usually from 46.1 µM), without a hit: at the highest dose activity change, positive = activation, actives largely listed as activators | 210,000 tested, 2.8% active | AID 1458; note: % of control where 0% means no effect; nearly all actives have a fitted effect of over 55% in size
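HEK293 cells carry an SMN2 minigene-luciferase reporter in which exon 7 inclusion puts luciferase in frame. Cells were seeded at 2000 cells/well, attached for 10-12 hours, then exposed to compounds for 30-36 hours at 37C before ONE-Glo luminescence.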
FLuc counter: counter-screen for miR-21 project: firefly luciferase inhibitors or activators; P08659; purified FLuc, Km substrates, luminescence inhibition; Potency, µM (highest dose often 57.5 µM), for inactives: top-dose activity change, negative = inhibition, hits mostly inhibitors; 360,000 tested, 6.9% active;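 note: plate controls were vehicle for no effect and reference inhibitor for full effect; nearly all actives have a fitted effect of over 55% in size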
Target sequence (P08659 whole entry, looked up): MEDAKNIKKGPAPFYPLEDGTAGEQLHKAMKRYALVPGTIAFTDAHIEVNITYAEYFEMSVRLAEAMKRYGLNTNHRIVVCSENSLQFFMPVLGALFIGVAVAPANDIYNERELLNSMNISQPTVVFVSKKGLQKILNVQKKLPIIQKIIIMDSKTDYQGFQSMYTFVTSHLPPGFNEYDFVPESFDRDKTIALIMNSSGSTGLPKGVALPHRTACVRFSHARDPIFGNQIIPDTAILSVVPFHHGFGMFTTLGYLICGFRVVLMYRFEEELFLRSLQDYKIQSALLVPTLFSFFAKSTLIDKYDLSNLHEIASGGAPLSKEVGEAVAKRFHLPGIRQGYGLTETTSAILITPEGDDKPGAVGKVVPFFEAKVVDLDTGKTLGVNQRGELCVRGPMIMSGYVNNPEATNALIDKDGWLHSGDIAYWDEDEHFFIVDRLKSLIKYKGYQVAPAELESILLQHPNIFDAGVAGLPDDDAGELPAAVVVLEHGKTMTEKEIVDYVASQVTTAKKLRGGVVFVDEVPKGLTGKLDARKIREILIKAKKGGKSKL
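Biochemical qHTS of compounds, final roughly 60 µM downward over six points, against 10 nM purified firefly luciferase using Km concentrations of substrates (10 uM D-luciferin, 10 uM ATP) in Tris acetate pH 7.5 buffer; luminescence output.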
ELG1 DNA repair: inhibitors of ELG1-dependent DNA repair in HEK293T cells. HEK293T ELG1-luciferase reporter, luminescence, 16 h; DNA damage induced by 5-fluorouridine. Potency, µM (highest dose often 46.1 µM), without a hit: at the highest dose activity change, negative = inhibition, usual class: inhibitors. 330,000 tested, 2.3% active; note: % is set by controls: 0 for no effect and ±100 for the full control effect; nearly all actives have a fitted effect of over 55% in size
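Luminescence from the luciferase reporter, measured 30 min after ONE-Glo reagent at room temperature, was the read-out. Beforehand, 2,000 cells per well were exposed for 16 hr at 37 °C to 5-fluorouridine together with compound or vehicle.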
Rab9 prom act: activates the Rab9 promoter; Huh7 Rab9 promoter-luciferase reporter, luminescence, 24 h; 320,000 tested, 2.8% active; Potency, µM (series often up to 9.22 µM), for inactives: at the highest dose activation, negative = inhibition, hits mostly activators; AID 485297; note: % of control where 0% means no effect; nearly all actives have a fitted effect of over 60% in size
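Huh7 cells stably carrying a Rab9 promoter-luciferase reporter, 1500 cells per well in OP-MEM I with 10% FBS, treated with compound 24 hours at 37C. Luciferase activity read by luminescence after 10 minutes with Amplite reagent.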
ELG1 genotoxic: inducers of genotoxicity in HEK293T ELG1-luciferase cells. HEK293T ELG1-luciferase reporter, luminescence, 16 h. Potency, µM (highest dose often 46 µM), for the others: top-dose activity change, positive = activation, actives largely listed as activators. 330,000 tested, 1.3% active; note: % of control where 0% means no effect; nearly all actives have a fitted effect of over 60% in size
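After overnight (16 hr) compound treatment at 37 °C, ELG1-luciferase HEK293T cells were lysed with ONE-Glo; luminescence quantified 30 min later at room temperature.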
Numbers without * were called inactive; ? = inconclusive; nt = not tested or not shown; [ ] = remark or other dose. In the library only some 9.3% were active in any assay of this set; here they are far more common. Calls come from the whole dose curve; as a rule, active = well fitted curve in the direction sought with a large enough effect; inconclusive = small, poorly fitted or top-dose-only effect, or another doubt; inactive = no such curve, though single readings can be large; an effect the other way counts as inactive or inconclusive. Potency is the fitted concentration of half-maximal effect.

SMILES	NPC1 prom act	SMN2 splice enh	FLuc counter	ELG1 DNA repair	Rab9 prom act	ELG1 genotoxic
C=CCN1c2ccccc2[C@]23C[C@@H](C(=O)OC)N(S(=O)(=O)c4ccc(C(F)(F)F)cc4)C2=NC(C(=O)OC)=C(C(=O)OC)[C@H]13	nt	-3.4%[9.22 µM]	nt	nt	nt	nt
CCc1cc(CNC(=O)c2ccc3nc(Cc4ccc(OC)c(OC)c4)oc3c2)on1	-0.1%	nt	-12.4%	?	-10.0%	9.4%
CC(=O)Nc1ccc(S(=O)(=O)NCCCN2CCOCC2)cc1	-6.3%	nt	5.2%	8.7%	-0.7%	0.7%
CN(C)c1ccc(/C=N/Nc2cccc(C(=O)O)c2)cc1	?	nt	0.0757µM*	?	10µM*	?
Cc1ccc2c(c1)COc1c3ccc(C(=O)NCCO)cc3nn1-2	1.12µM*	nt	4.78µM*	?	1µM*	14.6µM*
CCCCn1c(N)c(N(Cc2ccccc2OC)C(=O)C(C)Oc2ccc(Cl)cc2)c(=O)[nH]c1=O (stereo unspecified)	-3.5%	nt	1.6%	-2.7%	3.5%	-2.0%
Nn1c(CSc2ccccn2)nc2ccccc2c1=O	3.98µM*	11.2µM*	19µM*	?	?	?
O=C(Nc1nnc(-c2ccccc2)s1)c1ccccc1O	1.78µM*	nt	4.26µM*	?	2.51µM*	1.9%
C=CCn1c(-c2cccc(OC)c2)nc2nc3ccccc3nc21	-0.5%	-9.9%	15.1µM*	-18.7%	-0.7%	-8.7%
Cc1cc(NCCCN)nc(-c2ccccc2O)n1	0.0%	69.1%	0.9%	24.1%	12.8%	29.3%
O=c1c2[nH]c3ccccc3c2ncn1CCC1=CCCCC1	2.51µM*	23.5%	1.2%	?	?	11.6%
COc1ccc(NC(=O)COC(=O)c2cc(OC)c(OC)cc2NC(=O)c2ccco2)cc1OC	-3.9%	-14.5%	-0.6%	23.1µM*	-5.4%	-0.1%
CCOC(=O)C1CCN(C(=O)COC(=O)c2c(C)c(CC)nc3ccccc23)CC1	nt	nt	nt	0.0%	nt	-8.4%
O=C(O)CC(NCc1ccco1)C(=O)Nc1cccc(O)c1 (stereo unspecified)	-5.4%	nt	-0.6%	7.4%	0.6%	-1.1%
N#CCSc1ccccc1NC(=O)COc1ccc(-c2nnco2)cc1	-2.8%	nt	-17.3%	?	-0.9%	-4.1%
Cc1cc(Cl)ccc1N(CC(=O)NCc1ccc2c(c1)OCO2)S(C)(=O)=O	-7.0%	-17.9%	-12.8%	1.2%	-12.0%	-1.0%
O=C(/C=C/c1ccco1)Nc1ccc2c(c1)OCO2	1.78µM*	10µM*	6.01µM*	?	0.794µM*	?
COc1ccc(-n2c(C)cc(/C=C(\C#N)C(=O)NCc3ccco3)c2C)cc1	8.0%	-7.4%	12µM*	-11.0%	0.2%	-0.1%
O=C(Nc1nc(-c2nc3ccccc3s2)cs1)c1ccc(S(=O)(=O)N2CCOCC2)cc1	3.16µM*	nt	?	?	4.47µM*	-13.1%
O=C(NCc1ccncc1)Nc1cccc(Cl)c1	8.3%	20.3%	-14.5%	?	10.6%	4.7%
COc1cccc(NC(=O)C2CCN(Cc3cnn(-c4ccccc4)c3-n3cccc3)CC2)c1	1.2%	-33.4%	-5.7%	18.4µM*	19.1%	-6.4%
O=C(N/N=C/c1cccc([N+](=O)[O-])c1O)C(O)(c1ccccc1)c1ccccc1	0.5%	nt	-15.7%	-6.8%	-0.1%	-0.8%
Cc1ccc(-n2nc(CO)c(C(=O)NCCO)n2)cc1	nt	16.0%	?	nt	nt	nt
CC(=O)COc1ccc2c(C)c(-c3ccccc3)c(=O)oc2c1	?	-7.0%	16.9µM*	?	3.16µM*	6.9%
COc1ccc(S(=O)(=O)N(C)C[C@H]2Oc3ccc(NC(=O)C4CC4)cc3C(=O)N([C@H](C)CO)C[C@@H]2C)cc1	nt	nt	nt	?	nt	-1.9%
SMILES	NPC1 prom act	SMN2 splice enh	FLuc counter	ELG1 DNA repair	Rab9 prom act	ELG1 genotoxic
CC1CCCN(C(=O)CSc2nnc(-c3cccs3)o2)C1 (stereo unspecified)	2.51µM*	nt	21.3µM*	?	3.55µM*	?
Nc1c(C(=O)NCCN2CCOCC2)c2nc3ccccc3nc2n1-c1cccc(F)c1	-1.4%	-0.2%	-1.0%	?	-4.3%	-0.8%
CN1c2ccccc2C(=O)NC1c1ccc([N+](=O)[O-])s1 (stereo unspecified)	1.5%	nt	-3.0%	?	0.0%	-4.9%
CCC(C)(C)C1CCc2[nH]nc(C(=O)N/N=C(\C)c3ccco3)c2C1 (stereo unspecified)	3.16µM*	nt	2.39µM*	?	1.12µM*	?
C/C(=N\Nc1cc(C)nc(-c2ccccc2)n1)c1cccc([N+](=O)[O-])c1	-2.7%	nt	?	14.6µM*	-2.1%	-15.0%
O=C(NC(=S)Nc1ccccc1N1CCCC1)c1ccc(-c2cccc([N+](=O)[O-])c2)o1	-11.4%	-21.2%	-3.0%	14.6µM*	15.1%	-4.5%
CCSc1nsc(NC(=O)Nc2cccc(OC)c2)n1	24.7%	nt	21.3µM*	-9.5%	20.4%	-9.7%
O=C(NCc1ccc2c(c1)OCO2)C(=O)Nc1cc2c3c(c1)CC(=O)N3CCC2	7.4%	nt	-0.8%	-5.6%	-1.2%	5.5%
Cc1c(C)n(Cc2ccc(F)cc2)c2ccc(C(=O)NCCN3CCOCC3)cc12	-1.3%	nt	-13.4%	-11.7%	-3.9%	-0.6%
Cc1ccccc1C(=O)O/N=C(\N)c1ccncc1	?	nt	4.26µM*	?	3.16µM*	?
O=C(COC(=O)C1CC(=O)N(Cc2ccccc2)C1)Nc1ccc(Cl)cc1F (stereo unspecified)	-5.6%	8.6%	-2.6%	-13.0%	-1.3%	7.0%
Nc1c(C(=O)NCc2ccc(Cl)cc2)sc2nc(-c3ccc(F)cc3)ccc12	nt	5.1%	-1.2%	nt	nt	nt
CN(C(=O)COC(=O)c1nn(C)c(=O)c2ccccc12)c1c(N)n(Cc2ccccc2)c(=O)[nH]c1=O	0.6%	nt	4.6%	10.6%	-1.4%	-6.0%
COCCNC(=O)/C(C#N)=C/c1cc(C)n(-c2ccc(C)cc2)c1C	1.58µM*	nt	0.953µM*	?	1.58µM*	4.11µM*
Brc1ccc(C=Nc2ccc3c(c2)OCCOCCOCCO3)s1	0.5%	-1.0%	10.7µM*	?	2.2%	-0.5%
C=CCn1c(C)cc(C(=O)COC(=O)CNC(=O)c2ccccc2)c1C	-0.9%	-23.1%	13.5µM*	?	-5.6%	13.6%
O=C(/C=C/c1ccco1)NCc1ccc2c(c1)OCO2	3.6%	12.0%	?	2.9%	-1.1%	0.0%
COc1ccc(N2CCCC2=N)c(OC)c1	1.4%	nt	0.8%	3.3%	-7.8%	-2.2%
CC(=C\c1ccccc1)/C=C1/SC(=S)N(CCCC(=O)O)C1=O	-15.2%	nt	26.9µM*	?	-20.3%	-0.8%
